PubChem BioAssay AID1159580 (chemical genetic matrix, 2015)
About 2,000 (36%) of roughly 5,500 compounds were called active. Another 18% or so got no clear call; they are omitted. No stated cut-off is given here; in the data, active means normalized growth mostly below about 0.91 (no sharp cut-off); inconclusive means no clear call, values can overlap the other calls; inactive means mostly above about 0.92. The list shows a part of the results.

Test: chemical genetic growth profiling, strain panel (AID 1159580);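 further: tested at 20 µM; growth read once vehicle control cultures reached saturation at 30 °C; 1 = growth at the plate median or of vehicle wells; lower values mean less growth of the strain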
Conditions: S. cerevisiae deletion strains, growth OD

Measured: normalized growth

COP(=S)(OC)Oc1ccc(SC)c(C)c1
inactive: locus YAL013W, strain DEP1, active compounds read low 1 | locus YAL021C, strain ccr4, active compounds read low 1.07 | locus YAL026C, strain drs2, active compounds read low 0.984 | locus YAL030W, strain snc1, active compounds read low 1 | locus YBL061C, strain skt5, active compounds read low 0.981 | locus YBR021W, strain FUR4, active compounds read low 0.98 | locus YBR023C, strain chs3, active compounds read low 0.973 | locus YBR171W, strain sec66, active compounds read low 0.992 | locus YBR229C, strain ROT2, active compounds read low 1.02 | locus YBR231C, strain swc5, active compounds read low 1.03 | locus YBR279W, strain paf1, active compounds read low 1.01 | locus YCL011C, strain gbp2, active compounds read low 0.955 | locus YCL016C, strain dcc1, active compounds read low 0.954 | locus YCL029C, strain bik1, active compounds read low 0.988 | locus YCL069W, strain vba3, active compounds read low 0.981 | locus YCR088W, strain abp1, active compounds read low 1 | locus YDL005C, strain med2, active compounds read low 1.01 | locus YDL035C, strain GPR1, active compounds read low 1.01 | locus YDL040C, strain nat1, active compounds read low 1 | locus YDL074C, strain BRE1, active compounds read low 1.01 | locus YDL101C, strain DUN1, active compounds read low 1.03 | locus YDL134C, strain PPH21, active compounds read low 1.02 | locus YDL185W, strain tfp1, active compounds read low 0.986 | locus YDL192W, strain arf1, active compounds read low 0.989 | locus YDR001C, strain nth1, active compounds read low 0.999 | locus YDR069C, strain doa4, active compounds read low 1.02 | locus YDR101C, strain arx1, active compounds read low 0.988 | locus YDR137W, strain rgp1, active compounds read low 0.94 | locus YDR150W, strain NUM1, active compounds read low 1.02 | locus YDR159W, strain sac3, active compounds read low 0.919 | locus YDR162C, strain NBP2, active compounds read low 1.01 | locus YDR297W, strain sur2, active compounds read low 1.01 | locus YDR318W, strain mcm21, active compounds read low 0.99 | locus YDR334W, strain swr1, active compounds read low 1.01 | locus YDR335W, strain msn5, active compounds read low 1.01 | locus YDR388W, active compounds read low 0.991 | locus YDR392W, strain spt3, active compounds read low 0.766 | locus YDR502C, strain sam2, active compounds read low 1 | locus YEL003W, strain gim4, active compounds read low 1 | locus YEL037C, strain rad23, active compounds read low 1 | locus YEL061C, strain CIN8 (second series), active compounds read low 1 | locus YEL061C, strain CIN8, active compounds read low 1.01 | locus YER015W, strain faa2, active compounds read low 0.995 | locus YER016W, strain bim1, active compounds read low 0.978 | locus YER110C, active compounds read low 0.986 | locus YER111C, strain swi4, active compounds read low 1.01 | locus YER155C, strain BEM2 (second series), active compounds read low 0.951 | locus YER155C, strain BEM2, active compounds read low 1.02 | locus YER167W, strain BCK2, active compounds read low 1 | locus YFR010W, strain ubp6, active compounds read low 1.03 | locus YGL078C, strain dbp3, active compounds read low 0.981 | locus YGL086W, strain mad1, active compounds read low 0.991 | locus YGL167C, strain pmr1, active compounds read low 0.993 | locus YGL173C, strain kem1, active compounds read low 0.988 | locus YGL227W, strain vid30, active compounds read low 1.01 | locus YGL240W, strain doc1, active compounds read low 0.989 | locus YGL248W, strain PDE1, active compounds read low 1.03 | locus YGL253W, strain hxk2, active compounds read low 0.955 | locus YGR078C, strain PAC10, active compounds read low 0.999 | locus YGR135W, strain pre9, active compounds read low 0.987 | locus YGR229C, strain SMI1, active compounds read low 0.984 | locus YGR252W, strain gcn5, active compounds read low 0.922 | locus YHR013C, strain ard1, active compounds read low 1.02 | locus YHR027C, strain rpn1, active compounds read low 0.998 | locus YHR030C, strain SLT2, active compounds read low 1.02 | locus YHR079C, strain IRE1 (second series), active compounds read low 0.99 | locus YHR094C, strain hxt1, active compounds read low 0.984 | locus YHR129C, strain ARP1, active compounds read low 1.01 | locus YHR142W, strain chs7, active compounds read low 0.912 | locus YHR200W, strain rpn10, active compounds read low 0.977 | locus YIL066C, strain RNR3, active compounds read low 1 | locus YIL073C, strain SPO22, active compounds read low 0.954 | locus YIL125W, strain kgd1, active compounds read low 0.996 | locus YIR030C, strain dcg1, active compounds read low 0.988 | locus YJL092W, strain hpr5, active compounds read low 0.992 | locus YJL095W, strain BCK1 (second series), active compounds read low 0.97 | locus YJL095W, strain BCK1, active compounds read low 0.983 | locus YJL115W, strain asf1, active compounds read low 1.02 | locus YJL129C, strain trk1, active compounds read low 0.958 | locus YJL134W, strain LCB3, active compounds read low 1.02 | locus YJL154C, strain vps35, active compounds read low 1.01 | locus YJL164C, strain tpk1, active compounds read low 0.935 | locus YJL166W, strain qcr8, active compounds read low 0.974 | locus YJL168C, strain set2, active compounds read low 0.991 | locus YJL187C, strain SWE1 (second series), active compounds read low 1.01 | locus YJR043C, strain POL32, active compounds read low 1
active: locus YBR009C, strain hhf1, active compounds read low 0.904 | locus YDR195W, strain ref2 1.2 [resistant]
